Measurements: PubChem BioAssay AID2330 (Broad Institute, 2010)
The whole screen tested about 37,000 compounds, of which about 2,800 (7.6%) were called active. Another 1% or so got no clear call; they are omitted. The sample as a whole holds a higher share of actives than the screen did. A number with no mark means an inactive call. Cut-off read from the data, not from the text of the source: active = inhibition above about 80%; inconclusive = no clear call, values can overlap the other calls; inactive = below that.

Assay: NOMO-1 AML cell viability reduction, primary screen, STK33 inhibitor project, CellTiter-Glo luminescence (AID 2330)
Conditions: NOMO-1 AML viability, 72 h, hits give high values, concentration not given here

SMILES | inhibition
C[C@H](CO)N1C[C@H](C)[C@@H](CN(C)Cc2ccccc2)Oc2c(NC(=O)CCCCCC(=O)Nc3ccccc3N)cccc2C1=O | 126% (active)
COc1ccc(CN(C)C[C@H]2Oc3ccc(NC(=O)Cc4ccccc4)cc3CC(=O)N([C@@H](C)CO)C[C@@H]2C)cc1 | 22.8%
COc1ccc(NC(=O)N(C)C[C@@H]2Oc3c(NC(=O)NC4CCCCC4)cccc3C(=O)N([C@H](C)CO)C[C@H]2C)cc1 | -1.16%
COc1ccc(S(=O)(=O)Nc2ccc3c(c2)C(=O)N([C@@H](C)CO)C[C@H](C)[C@@H](CN(C)Cc2ccc(C(F)(F)F)cc2)O3)cc1 | 33.8%
Cc1cc(C(=O)Nc2cccc3c2O[C@@H](CN(C)C(=O)Nc2ccc4c(c2)OCO4)[C@H](C)CN([C@@H](C)CO)C3=O)n(C)n1 | 11.4%
COc1ccccc1NC(=O)CSc1n[nH]c(C)n1 | 4.79%
C[C@H](CO)N1C[C@H](C)[C@@H](CN(C)S(C)(=O)=O)Oc2c(NC(=O)c3ccc(-c4nccs4)cc3)cccc2C1=O | 3.98%
O=C(Oc1ccccc1)c1cccc(COC(=O)c2cc3ccccc3oc2=O)c1 | 5.03%
C[C@H]1CN([C@@H](C)CO)C(=O)c2cc(NS(=O)(=O)c3cn(C)cn3)ccc2O[C@H]1CN(C)CC1CCCCC1 | 0.874%
Nc1nnc(SCC(=O)Nc2ccc(Cl)cc2O)s1 | 14.9%
C[C@H]1CN([C@@H](C)CO)C(=O)Cc2cc(NC(=O)NC3CCCCC3)ccc2O[C@H]1CN(C)S(=O)(=O)c1ccccc1 | 0.581%
O=C1NC(Cc2c[nH]c3ccccc23)C(=O)N2CCCC12 (centres undefined) | 14.5%
Cc1ccc(S(=O)(=O)Nc2ccc3c(c2)CC(=O)N([C@@H](C)CO)C[C@H](C)[C@H](CN(C)Cc2ccccc2)O3)cc1 | 26%
CC(=O)Nc1ccc(NC(=O)CC2C(=O)Nc3ccccc3N2C(C)=O)cc1 (centres undefined) | -5.07%
C[C@H]1CN([C@@H](C)CO)C(=O)c2cc(NC(=O)Cn3cnnn3)ccc2O[C@H]1CN(C)Cc1ccc(C(=O)O)cc1 | 30.7%
C[C@@H]1CN([C@H](C)CO)C(=O)c2cccc(NS(=O)(=O)c3ccc(Cl)cc3)c2O[C@@H]1CN(C)Cc1ccc(Oc2ccccc2)cc1 | 49.7%
Cc1ccc([N+](=O)[O-])cc1NC(=O)CSC1=NCCS1 | 21.4%
C[C@@H]1CN([C@@H](C)CO)C(=O)c2cccc(NC(=O)c3ccc(-c4nccs4)cc3)c2O[C@@H]1CN(C)Cc1ccncc1 | 35.3%
C[C@H]1CN([C@@H](C)CO)C(=O)c2cccc(NC(=O)Nc3ccc(C(F)(F)F)cc3)c2O[C@H]1CN(C)S(=O)(=O)c1ccccc1 | 54.4%
C[C@H](CO)N1C[C@H](C)[C@H](CN(C)Cc2ccc(C(=O)Nc3ccccc3N)cc2)Oc2ccc(NC(=O)Nc3ccccc3)cc2CC1=O | 141% (active)

SMILES | inhibition
Cc1ccc2c(c1)CCCN2S(=O)(=O)c1cc(OCC(N)=O)c(C)cc1Cl | 93.4% (active)
COc1ccc(S(=O)(=O)Nc2ccc3c(c2)CC(=O)N([C@H](C)CO)C[C@H](C)[C@H](CN(C)Cc2ccc(C(F)(F)F)cc2)O3)cc1 | 125% (active)
Cc1ccc(S(=O)(=O)NCC(=O)N2CCN(c3ccccn3)CC2)cc1 | -2.49%
Cc1sc2ncnc(SCC(=O)Nc3ccccc3)c2c1-c1ccccc1 | 26.6%
Cc1c(CCC(=O)O)c(=O)oc2cc(OCc3ccc(Br)cc3)ccc12 | 19.3%
C[C@@H]1CC[C@]2(C(=O)O)CC[C@]3(C)C(=CCC4[C@@]5(C)CC[C@H](O)[C@](C)(C(=O)O)C5CC[C@]43C)C2[C@]1(C)O (some centres undefined) | 29.2%
O=[N+]([O-])c1cccc(NC(=S)Nc2nn(Cc3ccc(Cl)cc3Cl)cc2Cl)c1 | 111% (active)
C[C@@H]1CN([C@H](C)CO)C(=O)c2cccc(NC(=O)CCCCCC(=O)Nc3ccccc3N)c2O[C@@H]1CN(C)C(=O)Nc1ccccc1 | 7.63%
C[C@@H]1CN([C@H](C)CO)C(=O)c2cc(NC(=O)C3CC3)ccc2O[C@@H]1CN(C)C | -2.07%
C[C@H](CO)N1C[C@H](C)[C@H](CN(C)CC2CC2)Oc2ccc(NS(=O)(=O)c3ccccc3)cc2CC1=O | 20.8%
O=C(NCc1ccco1)c1ccc2c(c1)C(=O)N(Cc1cccnc1)C2=O | 20%
COc1ccc(CN(C)C[C@H]2Oc3ccc(NS(=O)(=O)c4c(C)noc4C)cc3CC(=O)N([C@H](C)CO)C[C@H]2C)cc1 | 5.72%
COC(=O)c1cc(C)sc1NC(=S)Nc1ncn(Cc2ccc(F)cc2Cl)n1 | 109% (active)
Cc1noc(C)c1S(=O)(=O)Nc1ccc2c(c1)CC(=O)N([C@H](C)CO)C[C@@H](C)[C@@H](CN(C)Cc1ccc(C(=O)O)cc1)O2 | -16.8%
COc1ccc(NC(=O)N(C)C[C@@H]2Oc3c(NC(=O)Nc4cccc5ccccc45)cccc3C(=O)N([C@@H](C)CO)C[C@H]2C)cc1 | 33.8%
Cc1noc(C)c1NC(=O)Nc1ccc2c(c1)CC(=O)N([C@@H](C)CO)C[C@H](C)[C@@H](CN(C)CC1CCCCC1)O2 | 46.5%
C[C@@H]1CN([C@H](C)CO)C(=O)Cc2cc(NC(=O)C3CCCCC3)ccc2O[C@H]1CN(C)S(=O)(=O)c1ccc(Cl)cc1 | 28.6%
C[C@H]1CN([C@@H](C)CO)C(=O)Cc2cc(NC(=O)Nc3cccc4ccccc34)ccc2O[C@H]1CN(C)CC1CC1 | 26.7%
C[C@@H]1CN([C@@H](C)CO)C(=O)c2cc(NC(=O)Cc3ccccc3)ccc2O[C@H]1CN(C)Cc1ccc(Cl)c(Cl)c1 | 54.8%
